Measurements from PubChem BioAssay (NCI).
The panel holds about 83,000 compounds, 20% with a hit somewhere; the sample as a whole holds those more often.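 Treatment: one concentration, 48 hours, 96-well format. Scoring: percent growth, with anything below 10 considered active.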 A number with no mark means an inactive call. Calls of active or inactive are those of the source.

What follows are compounds tested on OVCAR-3 ovarian (assay: NCI-60 one-dose screen, 48 h (100 = growth as untreated, 0 = no growth, -100 = all killed)). Settings: 10 µM unless noted.
Procedure: Growth inhibition of the OVCAR-3 human tumor cell line is measured as a screen for anti-cancer activity. Cells are grown in 96 well plates and exposed to the test compound for 48 hours. Compounds are tested at a single concentration, which is 10^-5 M for most compounds. The reported endpoint is percent growth (GI% or GIPRCNT), where numbers from 0 - 100% represent growth inhibition, and numbers from -100% - 0 represent cell death. For example, a value of 40 represents 60% growth inhibition. A value of 0 means no net growth occurred over the course of the experiment. A value of -40 indicates 40% of cells at the beginning of the experiment died by the end of the experiment. A value of -100 means all cells are dead at the end of the experiment.
NCI-60 Human Tumor Cell Lines Screen was performed using the standard one-dose NCI protocol, which is described in more detail at https://dtp.cancer.gov/discovery_development/nci-60/default.htm.
Compounds with GIPRCNT values below 10 were considered active. Activity score was based on GIPRCNT using the following formula: […]
Score is 0 for GIPRCNT values of 100 or above, 50 for GIPRCNT values of 0, and 100 for GIPRCNT values of -100.

Row | SMILES | growth
1 | Cc1ccc2c(C)c3c(ccc4ccccc43)c[n+]2c1 | 53.2%
2 | c1ccc(-c2ccc(-c3ccccc3)[nH]2)cc1 | 106%
3 | O=C1NN(C(=O)c2ccccc2)C(c2ccc(Cl)c(Cl)c2)=C/C1=C\c1ccccc1[N+](=O)[O-] | 15.9% [6.75 µM]
4 | COc1cc2ccc(C(C)=O)cc2cc1OC | 100%
5 | O=C1C=CN2C(=O)CC=CC2[C@@H]1O (stereo not given in full) | 120%
6 | CCCCCCCCCCCCCC1=NC(C)(C)CN1C(C)C | -56.3% (active)
7 | COc1cc(Nc2ncccc2/C=C/C(=O)c2cc(OC)c(OC)c(OC)c2)cc(OC)c1OC | 91.9%
8 | C=C1C(=O)O[C@H]2[C@H]1CC/C(COC(=O)NCc1cn(C)c3ccccc13)=C\CC[C@@]1(C)O[C@@H]21 | -80.8% (active)
9 | Clc1cc2nc(-c3ccccc3)c(-c3ccccc3)nc2cc1Cl | 92.1%
10 | COc1ccc(NC(=O)Cn2c(=O)sc3c(-c4ccc(Cl)cc4)cc(-c4ccc(Cl)cc4)nc32)cc1 | 115%
11 | CCC1=CC2CN(C1)Cc1c([nH]c3ccccc13)[C@@](C(=O)OC)(c1cc3c(cc1OC)N(C)[C@H]1[C@@](O)(C(=O)OC)[C@H](OC(C)=O)[C@]4(CC)C=CCN5CC[C@]31[C@@H]54)C2 (stereo not given in full) | -29.6% (active)
12 | Brc1ccsc1Br | 122%
13 | S=C(Nc1ccc(Cl)cc1)Nc1ccc(Cl)cc1 (tested in a mixture with another compound) | 5.45% (active)
14 | O=c1c2cc(Cl)ccc2oc2ccc(OCCCCCN3CCCCCC3)cc12 | 81.5%
15 | CC(C)(CCc1ccccn1)C(=O)CCCc1ccccn1 | 110%
16 | CC(C)(C)OC[C@@H]1N=C(c2ccc(Br)cc2)Nc2nc3ccccn3c2C1=O | 34.2%
17 | COc1cc(/C=N/NC(=O)Cn2c(-c3ccc(C)o3)nc3ccccc32)ccc1OCc1ccccc1 | 82%
18 | CCN(CC)c1ccc2c(cc1=O)[C@@H](NC(C)=O)CCc1cc(OC)c(OC)c(OC)c1-2 | -24.9% (active)
19 | CCCCCCCCCCCCNC(=O)N[C@H](C(=O)N[C@H]1/C=C/OCCNC(=O)/C=C/[C@H](C(C)C)NC1=O)C(C)C | 24.1%
20 | N/C(=N\OC(=O)c1ccccc1)C(C(=O)NOC(=O)c1ccccc1)C1CCCCC1 (stereo not given) | 66.9%

Row | SMILES | growth
21 | c1cc2c(cc1-c1cnc3nonc3n1)OCO2 | 70.5%
22 | O=c1nc(-c2ccccc2)c2cc(-c3ccc(N4CCOCC4)cc3)ccc2[nH]1 | 97.1%
23 | O=C(CSc1nnc(Cc2ccccc2Nc2c(Cl)cccc2Cl)n1-c1ccccc1)N1N=C(c2ccc3ccccc3c2)CC1c1ccc(Cl)cc1 (stereo not given) | 104%
24 | COc1ccc2c(c1)C1=NN(C(=O)CO)[C@H](c3ccc(OC(F)(F)F)cc3)[C@@H]1CC2 | 88.6%
25 | O=[N+]([O-])c1ccc(N/N=C\c2ccc(O)cc2O)nc1 | 74.8%
26 | NC(N)=NC1CCCCC1 | -50.3% (active)
27 | CCOC(=O)C(CCCCC(NC(C)=O)(C(=O)OCC)C(=O)OCC)(NC(C)=O)C(=O)OCC | 107%
28 | Cn1c(-c2ccccc2)cc(=O)n1-c1ccccc1 | 124%
29 | CCCCc1nc(Cl)c(C2CC(c3ccc(S(N)(=O)=O)cc3)=NN2c2cc(Cl)cc(Cl)c2)[nH]1 (stereo not given) | 45%
30 | O=C(O)CSc1ccc(NCc2oc(CO)cc(=O)c2O)cc1 | 110%
31 | CCCCCCCCCCCCCCCCCC1=NCCN1CCO | 77%
32 | O=C(N/N=C/c1ccc([N+](=O)[O-])cc1)c1ccccc1Nc1ccnc(C(F)(F)F)c1 | 91.5%
33 | O=C(NCCN1CCCCC1)n1cc(-c2ccncc2)c(-c2ccc(Cl)c(O)c2)n1 | 113%
34 | OC(CCCCCCCCC(O)CN1CCc2ccccc2C1)CN1CCc2ccccc2C1 (stereo not given) | 107%
35 | CCOC(OCC)c1cnc2nc(NC(C)=O)[nH]c(=O)c2n1 | 113%
36 | Cc1cc(O)ccc1Sc1ccccc1[N+](=O)[O-] | 96.1%
37 | COc1cnc2c(c1)C(=O)c1c-2n(CCCNC(C)C)c(=O)c2cc(Cl)ccc12 | -78.3% (active)
38 | COc1ccc(-c2nn(C(=O)NCCN(C)C)cc2-c2ccncc2)cc1Cl | 51.3%
39 | Clc1ccc(C2=NN[C@H](c3cn(-c4ccccc4)nc3-c3ccccc3)C2)cc1 | 58.6%
40 | O=c1c2cc(Cl)ccc2oc2ccc(OCCCCCN3CCCCC3)cc12 | 67.1%
